# Source: PubChem
# Mtb MenB inh: inhibitors of Mycobacterium tuberculosis MenB enzyme | P9WNP5 | MenB enzyme assay, absorbance read-out | inhibition, % (test concentration not listed) | actives 0.43% (n = 100,000); in the data active = inhibition above about 21%, passing the limit was not always enough
# PV pol inh: poliovirus RNA polymerase inhibition; poliovirus polymerase elongation, fluorescence polarization; active compounds read low; % elongation, % (compound at 16.7 µg/mL); actives 0.66% (n = 150,000); AID 588519; in the data active = % elongation below about 90%
# Target sequence (P03300 1749-2209 limits assumed): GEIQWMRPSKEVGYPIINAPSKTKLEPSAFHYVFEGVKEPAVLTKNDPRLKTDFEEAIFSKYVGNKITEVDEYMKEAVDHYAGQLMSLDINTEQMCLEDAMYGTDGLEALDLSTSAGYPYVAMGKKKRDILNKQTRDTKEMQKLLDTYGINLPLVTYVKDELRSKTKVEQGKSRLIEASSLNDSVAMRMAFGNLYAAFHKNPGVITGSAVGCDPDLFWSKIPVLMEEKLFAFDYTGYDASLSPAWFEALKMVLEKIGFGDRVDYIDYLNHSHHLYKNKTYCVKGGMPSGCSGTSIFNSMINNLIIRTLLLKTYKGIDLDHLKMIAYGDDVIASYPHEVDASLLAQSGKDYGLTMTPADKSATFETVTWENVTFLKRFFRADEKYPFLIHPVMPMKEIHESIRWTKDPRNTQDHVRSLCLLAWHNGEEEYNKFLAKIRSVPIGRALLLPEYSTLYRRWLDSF
# Mtb MbtI inh: inhibitors of Mycobacterium tuberculosis siderophore enzyme MbtI; purified MbtI enzyme, fluorescence intensity read-out; P9WFX0; actives 0.89% (n = 100,000); inhibition, % (no concentration beside the values); in the data active = inhibition mostly above about 56%, no sharp cut-off; inactive = mostly below about 77%
# An asterisk follows results filed as active; i = inactive; / = not tested or not shown. Rows were chosen to be rich in hits. Some 1.4% of all compounds tested hit in one or more screens of this group.
SMILES,Mtb MenB inh,PV pol inh,Mtb MbtI inh
O=C1CC(=O)N(Cc2ccc(F)cc2)C(=O)N1,-28.0,98.0,-2.9
COc1cccc(Oc2ccc(C(F)(F)F)cc2Nc2nc3ccccc3o2)c1,-109.1,81.0*,-35.5
O=C(Nc1ccc(-c2nc3cc(Cl)cc(Cl)c3o2)cc1)c1ccc2c(c1)OCCO2,-15.2,99.0,-41.8
N#Cc1c(NC(=O)C2c3ccccc3Oc3ccccc32)oc(-c2ccco2)c1-c1ccco1,-9.9,117.0,-102.1
COC(=O)c1cc(NC(=S)NN2CCOCC2)cc(C(=O)OC)c1,44.6*,99.0,3.9
CCS(=O)(=O)c1ccc2oc(=O)c(/C=C(\O)c3oc(C)nc3C)nc2c1,-6.0,99.0,-2.6
Cc1cc(C)c(CO)c(C)c1CO,-26.4,102.0,3.7
O=C(Nc1ccccc1C(=O)OC1CCCCC1=O)c1ccco1 (centres undefined),1.0,101.0,-2.8
Oc1c(C(c2ccc(F)cc2)N2CCCCC2)ccc2cccnc12 (centres undefined),/,105.0,36.2
CSc1sc(C(=O)Sc2ccccc2)cc1S(=O)(=O)C(C)C,-7.6,82.0*,-7.0
COc1cccc(NC(=O)CCSc2nc(-c3ccco3)cc(C(F)(F)F)n2)c1,/,90.0*,/
CCC(=O)Nc1cccc(NC(=O)CSc2nnnn2C(C)C)c1,-31.9,101.0,-3.5
CCOc1cccc(S(=O)(=O)N=C2C=C(C(C)(C)C)C(=O)C(C(C)(C)C)=C2)c1,-31.8,104.0,13.2
O=C(NCc1ccccc1)C1CCC1,-3.3,102.0,/
COc1cccc(NC(=O)C2CC(=O)n3cnnc3S2)c1 (centres undefined),/,/,96.2*
CC1CCN(C(=O)c2ccc(C(C)(C)C)cc2)CC1,2.3,98.0,/
COc1ccc(C2=C(C(C)=O)Sc3nnc(-c4ccccc4)n3N2C(C)=O)cc1,/,102.0,/
CCNC(=O)NC(=O)Cn1cc(C(F)(F)F)ccc1=O,5.3,102.0,15.9
C=Cc1ccc(C=C)cc1,22.9,64.0*,72.1*
CC(=O)N1CCCc2cc(S(=O)(=O)NC3CCCCC3)ccc21,-25.5,102.0,1.8
COC(=O)c1cc(COC(=O)/C=C/c2c(C)nn(-c3ccccc3)c2C)oc1C,9.5,105.0,17.9
N/C(Cc1nc2ccccc2[nH]1)=N\O,43.8*,106.0,-2.5
CCOc1ccc(C(N)=O)cc1OC,-62.7,99.0,15.5
CCn1c(C2CC2)n[nH]c1=S,-15.3,/,87.1*
Cn1cnnc1S/C=C/C(=O)c1ccc(Cl)cc1,-9.8,102.0,85.3*
SMILES,Mtb MenB inh,PV pol inh,Mtb MbtI inh
CCOc1cccc(CNCCN2CCOCC2)c1,-46.3,97.0,-2.0
CCN1C(=O)C2CC(C)=C(C)CC2C1=O (centres undefined),-8.8,97.0,-2.6
O=C1CSC(N2CCOCC2)=N1,5.5,103.0,-10.1
CCOC(=O)c1cnc2ccc(OCC)cc2c1NCCCN1CCOCC1,2.4,89.0*,/
Cc1ccc(S(=O)(=O)NC2CCC(C)CC2)cc1C (centres undefined),-16.6,104.0,5.0
N#C/C(=C/c1ccco1)c1ccc(Br)cc1,-50.8,102.0,2.0
CCn1c(=O)c2sccc2n2c(CCCC(=O)N3CCN(c4ccccc4OC)CC3)nnc12,/,116.0,/
C1C/C(=N/N=C2\CCCc3nonc32)c2nonc2C1,34.4,102.0,2.2
Cc1cc(C)[nH]c(=S)n1,-19.4,104.0,6.2
O=C(O)c1ccc2nc(-c3cc4cccc(O)c4oc3=O)[nH]c2c1,/,79.0*,/
N#C/C(=C(/O)C1CC1)c1nc2ccccc2s1,/,101.0,91.5*
O=C(N/N=C/c1ccc(O)c(O)c1O)c1cccc(S(=O)(=O)Nc2ccccc2Cl)c1,-1.9,103.0,55.0*
COc1cc(/C=N/NC(=O)CCN2CCCCC2)cc(OC)c1OC,-8.2,103.0,12.8
N#CC1=C2SCN(C3CCCCC3)CN2C(=O)CC1c1ccc(Cl)cc1 (centres undefined),/,98.0,/
O=C(CSc1nc2ccccc2c(=O)[nH]1)c1ccccc1,/,/,43.0
Cc1ccc(CC(=O)Nc2ccc3c(c2)N(C)C(=O)c2ccccc2S3)cc1,/,70.0*,/
CC1CCC/C(=N/NC(=O)c2c[nH]c3ccccc23)C1 (centres undefined),-0.4,105.0,1.2
COc1cccc(Oc2ccc(C(F)(F)F)cc2NC(=O)CSCC(=O)Nc2cc(C)on2)c1,-20.1,103.0,-4.8
O=C(O)c1cc(-c2ccc(F)cc2)on1,47.4*,98.0,/
COC1=CC(=O)C=C(OC)C1=O,-4.9,102.0,12.3
CN1CCN(C)C1=O,1.4,105.0,-9.6
Nn1c(Cn2ccnc2)nnc1Cn1ccnc1,-7.8,105.0,/
CC1=CC(=N/C(C)=N/S(=O)(=O)c2ccc(C)cc2)C=C(C)C1=O,2.9,105.0,86.3*
Cc1nc(NCCCCCO)c2nnn(Cc3ccc(F)cc3)c2n1,21.8,102.0,0.4
O=C(NC1CCCCC1)c1ccc(Cl)cc1,-38.1,103.0,-8.1
